Results taken from PubChem BioAssay (NCATS).
Results filed as inconclusive are left out. Calls of active or inactive are those of the source. Unless noted, the call rests on the fitted dose curve.

Experiments:
[1] = qHTS for Inhibitors of the Functional Ribonucleoprotein Complex (vRNP) of Lassa (LASV) Arenavirus: LASV Primary Screen - GLuc reporter signal (AID 1347082; calls by dose curve; tested in HEK293 reporter line; further: on the % scale 0 is the no-effect control and ±100 the full control effect; nearly all actives have a fitted effect of over 60% in size)
[2] = qHTS for Inhibitors of the Functional Ribonucleoprotein Complex (vRNP) of Lassa (LASV) Arenavirus: Viability assay - alamar blue signal for LASV Primary Screen (AID 1347083; calls by dose curve; tested in HEK293 reporter line; further: on the % scale 0 is the no-effect control and ±100 the full control effect; nearly all actives have a fitted effect of over 80% in size)
[3] = qHTS for Inhibitors of the Functional Ribonucleoprotein Complex (vRNP) of Lymphocytic Choriomeningitis Arenaviruses (LCMV): Viability assay - alamar blue signal for LCMV Primary Screen (AID 1347085; calls by dose curve; tested in HEK293 reporter line; further: on the % scale 0 is the no-effect control and ±100 the full control effect; nearly all actives have a fitted effect of over 80% in size)
[4] = target: Nucleoprotein (Lymphocytic choriomeningitis virus (strain Armstrong)) (UniProt P09992); assay: qHTS for Inhibitors of the Functional Ribonucleoprotein Complex (vRNP) of Lymphocytic Choriomeningitis Arenaviruses (LCMV): LCMV Primary Screen - GLuc reporter signal (AID 1347086); further: on the % scale 0 is the no-effect control and ±100 the full control effect; nearly all actives have a fitted effect of over 70% in size
[5] = test system: Zika virus NS2B-NS3 protease; assay: Primary screen GU AMC qHTS for Zika virus inhibitors (AID 1347154; active means well fitted curve in the direction sought with a large enough effect; an effect the other way counts as inactive or inconclusive;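 further: 0% = no-inhibitor control and -100% = no-enzyme control; nearly all actives have a fitted effect of over 70% in size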)
Procedure, shortened: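 Fluorogenic AMC-substrate cleavage by noncovalent NS2B-NS3 protease complex (25 nM, pH 8.0 Tris buffer with Tween 20) followed for 15 minutes at room temperature (~20% conversion). Percent inhibition from ex340/em450 signal change, fitted by 4-parameter Hill equation.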

[6] = Primary qHTS for small molecule stabilizers of the endoplasmic reticulum resident proteome: Secreted ER Calcium Modulated Protein (SERCaMP) assay (AID 1508630; active means well fitted curve in the direction sought with a large enough effect; an effect the other way counts as inactive or inconclusive; further: on the % scale 0 is the no-effect control and ±100 the full control effect)
Procedure, shortened: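 GLuc-SERCaMP-expressing SH-SY5Y cells, pretreated 16 h with compound, are challenged with thapsigargin to empty ER calcium stores; after 4 h, coelenterazine is added directly to the medium and luminescence is imaged.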

[7] = target: Alpha-galactosidase (Coffea arabica) (UniProt Q42656); assay: Counterscreen for Glucocerebrosidase Inhibitors: qHTS Assay for Coffee Bean alpha-Galactosidase at pH 4.5 (AID 957; active means well fitted curve in the direction sought with a large enough effect; an effect the other way counts as inactive or inconclusive;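 further: plate controls were enzyme alone for no effect and no enzyme for full effect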)
Procedure, shortened: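 Coffee bean alpha-galactosidase 2 nM, substrate 4-MU-alpha-Gal 80 uM, pH 4.5 citrate/Tween-20, 20 min RT. Cpd titration 0.7 nM–77 uM. Stop pH 10, fluorescence 365/440 nm; Hill-equation AC50.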

[8] = target: Alpha-galactosidase (Coffea arabica) (UniProt Q42656); assay: Counterscreen for Glucocerebrosidase Inhibitors: qHTS Assay for Coffee Bean alpha-Galactosidase at pH 5.9 (AID 998; active means well fitted curve in the direction sought with a large enough effect; an effect the other way counts as inactive or inconclusive;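 further: plate controls were uninhibited enzyme for no effect and no-enzyme basal signal for full effect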)
Procedure, shortened: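 Compounds were titrated from 0.7 nM to 77 uM against green coffee bean alpha-galactosidase (2 nM) using 80 uM fluorogenic 4-methylumbelliferyl substrate. After 20 min at room temperature, reactions were stopped at pH 10 and read by fluorescence.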

[9] = Inducers of the Endoplasmic Reticulum Stress Response (ERSR) in human glioma: Validation (AID 504836; active means well fitted curve in the direction sought with a large enough effect; an effect the other way counts as inactive or inconclusive; further: 0% is about no effect)
Procedure, shortened: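 ERSR induction read as luciferase luminescence (Bright-Glo, 10 min at room temperature) in stably transfected human U87-MG glioma cells exposed to compounds for 16 h, using GRP78 as sensor.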

[10] = target: Bile acid receptor (Homo sapiens) (UniProt Q96RI1); assay: qHTS assay for small molecule agonists of farnesoid X receptor signaling (AID 588527); conditions: HEK293T FXR-UAS-bla, beta-lactamase ratio, 16 h; activation: stronger effect = higher value;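 further: 0% = vehicle basal and 100% = reference agonist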
Procedure, shortened: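 Quantitative HTS used FXR-UAS-bla HEK293T cells with 16 h compound incubation at 37 C. EC50 values came from concentration-response curves normalized to chenodeoxycholic acid.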

[11] = target: Peroxisome proliferator-activated receptor delta (Homo sapiens) (UniProt Q03181); assay: qHTS assay for small molecule agonists of peroxisome proliferator-activated receptor delta signaling (AID 588534);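 further: 0% = DMSO basal wells and 100% = positive control agonist at 10 µM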
Procedure, shortened: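 Fluorescence from CCF4 substrate cleavage by beta-lactamase reporter, read 2 hrs at RT, measured agonist activity. Compounds were tested with 18 hrs exposure at 37 C. Concentration-response data fitted to Hill equation.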

[12] = Primary qHTS for inhibitors of SARS-S pseudo-typed particle cell entry (AID 1479145); further: nearly all actives have a fitted effect of over 45% in size
[13] = Primary qHTS for Huh7 cytotoxicity: counterscreen for inhibitors of MERS-S pseudotyped particle cell entry (AID 1479147); conditions: outcome: dose series up to 57.1 µM unless noted
[14] = Primary qHTS for inhibitors of MERS-S pseudo-typed particle cell entry (AID 1479149); further: on the % scale 0 is the no-effect control and ±100 the full control effect; nearly all actives have a fitted effect of over 60% in size
[15] = Primary qHTS for Vero E6 cytotoxicity: counterscreen for inhibitors of SARS-S pseudo-typed particle cell entry (AID 1479150); conditions: outcome: dose series up to 57.1 µM unless noted
[16] = Confirmatory qHTS to identify inhibitors of SARS-CoV-2 cell entry (AID 1645844); further: potency means the concentration at half of the fitted maximal effect; nearly all actives have a fitted effect of over 45% in size
Procedure, shortened: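 Luminescence from a luciferase reporter, read 48 hr after pseudotyped-particle addition, gives entry signal, normalised to spike-bearing PP wells and bald PP lacking fusion protein wells. Cells are Expi293F stably expressing human ACE2, compound-pretreated 1 hr.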

[17] = Cytotoxicity counterscreen for inhibitors of SARS-CoV-2 cell entry (AID 1645845); further: nearly all actives have a fitted effect of over 50% in size
Procedure, shortened: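 48 h compound treatment (after 1 h preincubation), HEK293-ACE2 cells, 37 C/5% CO2; ATP luminescence endpoint; normalized to cell wells and media blanks.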

[18] = Primary qHTS to identify inhibitors of SARS-CoV-2 cell entry (AID 1645846); conditions: activity change, negative = inhibition: at 57.1 µM (top of the series) unless noted; further: nearly all actives have a fitted effect of over 45% in size
Procedure, shortened: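 Entry measured by luciferase signal 48 h after adding SARS-CoV-2-S pseudotyped MLV particles to HEK293-ACE2 cells preincubated 1 h with compounds. Normalisation: bald particles and spike particles.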

[19] = VSVG counterscreen qHTS to identify inhibitors of SARS-CoV-2 cell entry (AID 1645847); further: potency means the concentration at half of the fitted maximal effect; nearly all actives have a fitted effect of over 65% in size
Procedure, shortened: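 Luminescence read after 48 h infection at 37 C with VSV-G-pseudotyped MLV particles, following 1 h compound exposure of Expi293F cells stably expressing human ACE2; scaled between bald particle and VSV-G particle wells.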

[20] = Validation screen for inhibitors of Lassa infection (AID 463096); further: on the % scale 0 is the no-effect control and ±100 the full control effect
[21] = qHTS for inhibitors of Rabies Virus screened against the NCATS CANVASS Library (AID 1347402); further: 0% is about no effect

Chain of Nucleoprotein (Lymphocytic choriomeningitis virus (strain Armstrong)) (P09992 whole entry, looked up): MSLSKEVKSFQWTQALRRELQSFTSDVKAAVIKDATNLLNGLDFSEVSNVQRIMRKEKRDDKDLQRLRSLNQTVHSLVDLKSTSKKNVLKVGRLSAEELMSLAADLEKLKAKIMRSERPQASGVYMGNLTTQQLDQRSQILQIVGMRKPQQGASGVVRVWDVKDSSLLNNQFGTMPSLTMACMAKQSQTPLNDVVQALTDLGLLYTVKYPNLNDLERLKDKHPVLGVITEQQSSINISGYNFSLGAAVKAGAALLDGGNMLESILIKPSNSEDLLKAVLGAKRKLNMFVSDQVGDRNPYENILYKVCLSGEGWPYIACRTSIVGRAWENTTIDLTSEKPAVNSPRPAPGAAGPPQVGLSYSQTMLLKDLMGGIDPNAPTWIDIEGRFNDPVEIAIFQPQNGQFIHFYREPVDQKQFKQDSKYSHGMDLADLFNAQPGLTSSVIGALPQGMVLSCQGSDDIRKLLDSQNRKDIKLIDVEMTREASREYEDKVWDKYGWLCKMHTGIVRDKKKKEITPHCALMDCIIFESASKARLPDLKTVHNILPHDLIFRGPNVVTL
Chain of Alpha-galactosidase (Coffea arabica) (Q42656 whole entry, looked up): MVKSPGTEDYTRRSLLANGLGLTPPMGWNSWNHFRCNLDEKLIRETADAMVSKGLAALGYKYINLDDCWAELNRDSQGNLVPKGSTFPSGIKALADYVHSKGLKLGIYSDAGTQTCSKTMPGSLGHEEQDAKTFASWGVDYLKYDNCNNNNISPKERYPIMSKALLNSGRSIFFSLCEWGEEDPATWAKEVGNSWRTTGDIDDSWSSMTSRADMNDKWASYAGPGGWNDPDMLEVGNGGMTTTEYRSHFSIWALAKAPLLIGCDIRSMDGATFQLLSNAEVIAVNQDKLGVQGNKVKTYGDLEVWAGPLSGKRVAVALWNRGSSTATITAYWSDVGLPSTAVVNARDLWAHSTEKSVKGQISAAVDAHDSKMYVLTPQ
Chain of Peroxisome proliferator-activated receptor delta (Homo sapiens) (Q03181 whole entry, looked up): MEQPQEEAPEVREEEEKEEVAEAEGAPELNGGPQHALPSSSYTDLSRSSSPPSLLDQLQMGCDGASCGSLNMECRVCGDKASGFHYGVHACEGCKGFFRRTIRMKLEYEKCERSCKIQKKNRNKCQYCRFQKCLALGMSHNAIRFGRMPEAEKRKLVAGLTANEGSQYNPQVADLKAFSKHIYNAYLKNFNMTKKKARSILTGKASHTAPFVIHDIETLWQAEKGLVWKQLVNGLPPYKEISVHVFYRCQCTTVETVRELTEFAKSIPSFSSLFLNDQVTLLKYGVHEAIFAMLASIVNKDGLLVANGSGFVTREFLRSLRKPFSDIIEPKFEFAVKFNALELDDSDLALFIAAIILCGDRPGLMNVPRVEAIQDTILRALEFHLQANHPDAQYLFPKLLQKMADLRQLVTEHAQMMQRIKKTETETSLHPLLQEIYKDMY
Chain of Bile acid receptor (Homo sapiens) (Q96RI1 whole entry, looked up): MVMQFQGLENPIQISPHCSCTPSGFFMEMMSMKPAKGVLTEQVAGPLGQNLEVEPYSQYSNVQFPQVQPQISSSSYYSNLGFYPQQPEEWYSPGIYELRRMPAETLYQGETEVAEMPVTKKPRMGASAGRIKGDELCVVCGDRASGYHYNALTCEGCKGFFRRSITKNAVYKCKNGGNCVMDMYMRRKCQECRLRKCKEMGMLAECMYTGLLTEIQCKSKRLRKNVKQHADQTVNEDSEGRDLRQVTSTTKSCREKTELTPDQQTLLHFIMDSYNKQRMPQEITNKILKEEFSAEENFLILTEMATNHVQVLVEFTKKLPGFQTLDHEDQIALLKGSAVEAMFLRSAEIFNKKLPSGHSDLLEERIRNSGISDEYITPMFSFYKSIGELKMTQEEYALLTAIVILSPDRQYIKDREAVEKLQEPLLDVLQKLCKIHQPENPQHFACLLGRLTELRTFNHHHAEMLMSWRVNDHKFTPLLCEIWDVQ

CC1NC(C(=O)O)Cc2c1[nH]c1ccccc21 (stereo unspecified)
inactive: Potency [1] | Potency [2] | Potency [3] | Potency [4]

CNCC(N)C(=O)O (stereo unspecified)
inactive: Potency [1] | Potency [2] | Potency [3] | Potency [4] | Potency [5]

CC1=C(O)C(=O)[C@@H]2O[C@@H]2C1=O
inactive: Potency [1] | Potency [2] | Potency [3] | Potency [4] | Potency [5] | Potency [6]

N[C@@H](Cc1ccc(O)c(O)c1)C(=O)O
-25.4%: activity change, negative = inhibition [18]
inactive: outcome [7] | outcome [8] | outcome [9] | activation [10] 1.53% | Potency [11] | Potency [1] | Potency [2] | Potency [3] | Potency [4] | outcome [12] inactive [at 0.573 µM] | outcome [13] inactive [at 0.573 µM] | activity change, negative = inhibition [14] 3.84% [at 0.573 µM] | outcome [15] inactive [at 0.573 µM] | Potency [17] | outcome [18] inactive [at 0.702 µM]
active: Potency [16] 3.83 µM | Potency [19] 0.429 µM

CN(CCCC(=O)c1cccnc1)N=O
inactive: Potency [1] | Potency [2] | Potency [3] | Potency [4] | Potency [5] | Potency [6]

C[C@H]1CC[C@@H]2N(C1)C[C@H]1[C@@H]3C[C@H]4[C@@H](CC(=O)[C@H]5C[C@@H](O)CC[C@@]54C)[C@@H]3CC[C@H]1[C@]2(C)O
inactive: Potency [1] | Potency [2] | Potency [3] | Potency [4] | Potency [5] | Potency [6]

COc1c2ccc(OCC/C(C)=C/C(=O)C=C(C)C)cc2nc2occc12
inactive: Potency [1] | Potency [2] | Potency [3] | Potency [4]

O=C(O)Cc1c[nH]c2ccc(O)cc12
inactive: outcome [7] | outcome [8] | Potency [20] | outcome [9] | Potency [1] | Potency [2] | Potency [3] | Potency [4] | outcome [21]

CCCC(=O)OC
inactive: Potency [1] | Potency [2] | Potency [3] | Potency [4]

Nc1ncnc2c1ncn2[C@@H]1O[C@H](COP(=O)(O)OP(=O)(O)OC[C@H]2OC(O)[C@H](O)[C@@H]2O)[C@@H](O)[C@H]1O (stereo partly specified)
inactive: Potency [1] | Potency [2] | Potency [3] | Potency [4]
